# Results taken from PubChem BioAssay (NCI).
# “And” between values parts separate entries of the source, which are not always exact repeats. Identical values can stand only once. This is part of a sample that, as a whole, favours compounds with a hit. Of some 83,000 tested, about 20% had one in any assay.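 In brief: 96-well plates, 48 h treatment, single concentration, percent growth endpoint.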 The source made the active and inactive calls. Rule for the calls: active = growth percent below 10; inactive = the rest.
# Columns and labels:
# Assay in all cases: NCI-60 one-dose screen, 48 h (100 = growth as untreated, 0 = no growth, -100 = all killed)
# NCI-H23 lung = tested on: NCI-H23 lung
# NCI-H226 lung = tested on: NCI-H226 lung
# NCI-H322M lung = tested on: NCI-H322M lung
# HOP-62 NSCLC = tested on: HOP-62 NSCLC
# NCI-H460 lung = tested on: NCI-H460 lung
# HOP-92 NSCLC = tested on: HOP-92 NSCLC
# NCI-H522 lung = tested on: NCI-H522 lung
# A549/ATCC NSCLC = tested on: A549/ATCC NSCLC
# 786-0 renal = tested on: 786-0 renal
# COLO 205 colon = tested on: COLO 205 colon
# DU-145 prostate = tested on: DU-145 prostate
# K-562 leukemia = tested on: K-562 leukemia
# MALME-3M melanoma = tested on: MALME-3M melanoma
# MDA-MB-231 breast = tested on: MDA-MB-231 breast
# RXF 393 renal = tested on: RXF 393 renal
# SF-268 CNS = tested on: SF-268 CNS
# SF-295 CNS = tested on: SF-295 CNS
# SF-539 CNS = tested on: SF-539 CNS
# UACC-257 melanoma = tested on: UACC-257 melanoma
# M14 melanoma = tested on: M14 melanoma
smiles,measurement,setting,value
Cn1c(SSc2ccc(-c3cccnc3)n2C)ccc1-c1cccnc1,growth,NCI-H23 lung; 10 µM unless noted,99.8% (inactive) and 111% (inactive)
same,growth,NCI-H226 lung; 10 µM unless noted,108% (inactive) and 105% (inactive)
same,growth,NCI-H322M lung; 10 µM unless noted,106% (inactive) and 95.5% (inactive)
same,growth,HOP-62 NSCLC; 10 µM unless noted,117% (inactive) and 118% (inactive)
same,growth,NCI-H460 lung; 10 µM unless noted,101% (inactive) and 65.9% (inactive)
same,growth,HOP-92 NSCLC; 10 µM unless noted,79% (inactive) and 101% (inactive)
same,growth,NCI-H522 lung; 10 µM unless noted,62% (inactive) and 81.9% (inactive)
same,growth,A549/ATCC NSCLC; 10 µM unless noted,103% (inactive)
same,growth,786-0 renal; 10 µM unless noted,120% (inactive) and 112% (inactive)
same,growth,COLO 205 colon; 10 µM unless noted,116% (inactive) and 102% (inactive)
same,growth,DU-145 prostate; 10 µM unless noted,115% (inactive) and 107% (inactive)
same,growth,K-562 leukemia; 10 µM unless noted,75.9% (inactive) and 7.91% (active)
same,growth,MALME-3M melanoma; 10 µM unless noted,102% (inactive) and 105% (inactive)
same,growth,MDA-MB-231 breast; 10 µM unless noted,91.4% (inactive) and 110% (inactive)
same,growth,RXF 393 renal; 10 µM unless noted,105% (inactive) and 110% (inactive)
same,growth,SF-268 CNS; 10 µM unless noted,82.1% (inactive) and 93.5% (inactive)
same,growth,SF-295 CNS; 10 µM unless noted,77.9% (inactive) and 93.7% (inactive)
same,growth,SF-539 CNS; 10 µM unless noted,116% (inactive) and 122% (inactive)
same,growth,UACC-257 melanoma; 10 µM unless noted,86.1% (inactive) and 93.8% (inactive)
CN(C)c1ccc2nc3ccc(=[N+](C)C)cc-3sc2c1,growth,NCI-H23 lung; 10 µM unless noted,12.5% (inactive) and 8.52% (active) and 28% (inactive)
same,growth,NCI-H226 lung; 10 µM unless noted,52.2% (inactive) and 66.6% (inactive) and 68.8% (inactive)
same,growth,NCI-H322M lung; 10 µM unless noted,24.8% (inactive) and 11.7% (inactive) and 30.7% (inactive)
same,growth,HOP-62 NSCLC; 10 µM unless noted,58.7% (inactive) and 24.6% (inactive) and 46.6% (inactive)
same,growth,NCI-H460 lung; 10 µM unless noted,17.1% (inactive) and 13.5% (inactive) and 32.9% (inactive)
same,growth,HOP-92 NSCLC; 10 µM unless noted,63.3% (inactive) and 43.9% (inactive) and 76.6% (inactive)
same,growth,NCI-H522 lung; 10 µM unless noted,6.69% (active) and 34.6% (inactive) and 37.6% (inactive)
same,growth,A549/ATCC NSCLC; 10 µM unless noted,3.7% (active) and 3.9% (active) and 14.7% (inactive)
same,growth,786-0 renal; 10 µM unless noted,40.9% (inactive) and 45.6% (inactive) and 54.6% (inactive)
same,growth,COLO 205 colon; 10 µM unless noted,11.2% (inactive) and -3.25% (active) and -16.6% (active)
same,growth,DU-145 prostate; 10 µM unless noted,33.3% (inactive) and 39.8% (inactive) and 87.1% (inactive)
same,growth,K-562 leukemia; 10 µM unless noted,27.4% (inactive) and 41.7% (inactive) and 43.5% (inactive)
same,growth,MALME-3M melanoma; 10 µM unless noted,-30.4% (active) and -12.7% (active) and 48.8% (inactive)
same,growth,MDA-MB-231 breast; 10 µM unless noted,8.14% (active) and 10% (active) and 33.4% (inactive)
same,growth,RXF 393 renal; 10 µM unless noted,79.9% (inactive) and 65.7% (inactive) and 82.6% (inactive)
same,growth,SF-268 CNS; 10 µM unless noted,27.7% (inactive) and 22.8% (inactive) and 26.2% (inactive)
same,growth,SF-295 CNS; 10 µM unless noted,17.2% (inactive) and 17.6% (inactive) and 43% (inactive)
same,growth,SF-539 CNS; 10 µM unless noted,28.4% (inactive) and 3.79% (active) and 15.5% (inactive)
same,growth,UACC-257 melanoma; 10 µM unless noted,-12.8% (active) and -22.4% (active) and 17.8% (inactive)
CCCCCCCCCCCCCCCc1ccc(Cl)c(O)c1Cl (tested in a mixture with another compound),growth,NCI-H23 lung; 0.25 µM,19.1% (inactive)
same,growth,NCI-H23 lung; 10 µM,88.8% (inactive)
same,growth,NCI-H226 lung; 0.25 µM,5.35% (active)
same,growth,NCI-H226 lung; 10 µM,93.6% (inactive)
same,growth,NCI-H322M lung; 0.25 µM,61.5% (inactive)
same,growth,NCI-H322M lung; 10 µM,107% (inactive)
same,growth,HOP-62 NSCLC; 0.25 µM,19% (inactive)
same,growth,HOP-62 NSCLC; 10 µM,97.5% (inactive)
same,growth,NCI-H460 lung; 0.25 µM,5.78% (active)
same,growth,NCI-H460 lung; 10 µM,104% (inactive)
same,growth,HOP-92 NSCLC; 0.25 µM,17.5% (inactive)
same,growth,HOP-92 NSCLC; 10 µM,105% (inactive)
same,growth,NCI-H522 lung; 0.25 µM,12.1% (inactive)
same,growth,NCI-H522 lung; 10 µM,83.1% (inactive)
same,growth,A549/ATCC NSCLC; 0.25 µM,38.5% (inactive)
same,growth,A549/ATCC NSCLC; 10 µM,71.9% (inactive)
same,growth,786-0 renal; 0.25 µM,15.6% (inactive)
same,growth,786-0 renal; 10 µM,107% (inactive)
same,growth,COLO 205 colon; 0.25 µM,49.3% (inactive)
same,growth,COLO 205 colon; 10 µM,114% (inactive)
same,growth,DU-145 prostate; 0.25 µM,18.4% (inactive)
same,growth,DU-145 prostate; 10 µM,106% (inactive)
same,growth,K-562 leukemia; 0.25 µM,30.5% (inactive)
same,growth,K-562 leukemia; 10 µM,92.3% (inactive)
same,growth,MALME-3M melanoma; 0.25 µM,22.7% (inactive)
same,growth,MALME-3M melanoma; 10 µM,100% (inactive)
same,growth,MDA-MB-231 breast; 0.25 µM,59.1% (inactive)
same,growth,MDA-MB-231 breast; 10 µM,97.9% (inactive)
same,growth,RXF 393 renal; 0.25 µM,60.3% (inactive)
same,growth,RXF 393 renal; 10 µM,106% (inactive)
same,growth,SF-268 CNS; 0.25 µM,31.4% (inactive)
same,growth,SF-268 CNS; 10 µM,94.9% (inactive)
same,growth,SF-295 CNS; 0.25 µM,29.1% (inactive)
same,growth,SF-295 CNS; 10 µM,109% (inactive)
same,growth,SF-539 CNS; 0.25 µM,15.9% (inactive)
same,growth,SF-539 CNS; 10 µM,103% (inactive)
same,growth,UACC-257 melanoma; 0.25 µM,52.1% (inactive)
same,growth,UACC-257 melanoma; 10 µM,80.7% (inactive)
same,growth,M14 melanoma; 0.25 µM,41% (inactive)
same,growth,M14 melanoma; 10 µM,92.2% (inactive)
CC(C)Cc1ccc(C(C)C(=O)NCc2ccc(Cn3c(=O)sn(CCCCl)c3=O)cc2)cc1 (configuration not stated),growth,NCI-H23 lung; 10 µM unless noted,96.7% (inactive) and -59.1% (active)
same,growth,NCI-H226 lung; 10 µM unless noted,106% (inactive) and 32.6% (inactive)
same,growth,NCI-H322M lung; 10 µM unless noted,101% (inactive) and 73.9% (inactive)
same,growth,HOP-62 NSCLC; 10 µM unless noted,105% (inactive) and -38.5% (active)
same,growth,NCI-H460 lung; 10 µM unless noted,105% (inactive) and 40.2% (inactive)
same,growth,HOP-92 NSCLC; 10 µM unless noted,105% (inactive) and -77.6% (active)
same,growth,NCI-H522 lung; 10 µM unless noted,85.5% (inactive) and -52.3% (active)
same,growth,A549/ATCC NSCLC; 10 µM unless noted,101% (inactive) and -20.1% (active)
same,growth,786-0 renal; 10 µM unless noted,101% (inactive) and -71.6% (active)
same,growth,COLO 205 colon; 10 µM unless noted,66.8% (inactive) and -65% (active)
same,growth,DU-145 prostate; 10 µM unless noted,95% (inactive) and -78% (active)
same,growth,K-562 leukemia; 10 µM unless noted,2.16% (active)
same,growth,MALME-3M melanoma; 10 µM unless noted,110% (inactive) and -74.2% (active)
same,growth,MDA-MB-231 breast; 10 µM unless noted,104% (inactive) and -77.2% (active)
same,growth,RXF 393 renal; 10 µM unless noted,-94.2% (active)
same,growth,SF-268 CNS; 10 µM unless noted,84.8% (inactive) and -40.3% (active)
same,growth,SF-295 CNS; 10 µM unless noted,97.9% (inactive) and 53.7% (inactive)
same,growth,SF-539 CNS; 10 µM unless noted,104% (inactive) and -90.3% (active)
same,growth,UACC-257 melanoma; 10 µM unless noted,94.4% (inactive) and -21.2% (active)
